Here are results for 59 compounds from PubChem BioAssay AID588413 (Sanford-Burnham Center for Chemical Genomics, 2011).

Out of some 340,000 compounds screened, about 2,500 (0.74%) were called active. The sample holds actives, similar compounds and a random draw of the others, so the mix is not that of the screen. Values without a mark were called inactive.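 How the source made its calls: active means inhibition above about 55% (limit read from the data); inactive means the rest.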

The assay in a line: blockers of Gli reporter signaling – luciferase luminescence, Sufu-KO-LIGHT cells, uHTS, primary screen (AID 588413).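 Further: 0% = DMSO-treated cells and 100% = wells with medium but no cells.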 To be noted: Sufu-KO-LIGHT fibroblasts, at 5 µM, hits give high values.
By inhibition is commonly meant the drop in the measured response relative to a control, in per cent. As for `CCCCn1c(SCC(=O)N2CCCC2=O)nc2cc(S(N)(=O)=O)ccc21`, the inhibition is 5.29%. For the compound `COc1ccc(C2=NS(=O)(=O)N(C)C(C(=O)N3CCCCC3)=C2)cc1`, the inhibition is 14.7%. Next, `COC(=O)Cc1[nH]n(-c2nc3ccccc3s2)c(=O)c1C(C)=Nc1ccc(OC)cc1`: 79.5% (active). For the compound `Cc1ccc(S(=O)(=O)N(C)C)cc1NC(=O)C1Cc2ccccc2CN1C(=O)c1ccco1` (centres undefined), the inhibition is -7.42%. Next, `COc1ccc2sc(-c3ccc(N(C)C)cc3)c(C#CCO)c2c1`: -3.68%; `COc1cc(C2C3C(=O)N(c4ccccc4)C(=O)C3ON2c2ccccc2)ccc1O` (centres undefined): 1.38%.

Take `CC(C)OC(=O)c1ccc(NCc2cc(O)ccc2O)cc1Cl`: the inhibition was -6.82%. Regarding `CCCCn1c(SCC(=O)N2CCC(C(=O)OCC)CC2)nc2cc(S(N)(=O)=O)ccc21`, the inhibition was 6.66%. For `O=C(NOCc1ccccc1)c1cccc([N+](=O)[O-])c1`, the inhibition is -14.1%.

Turning to `Cc1ccc(S(=O)(=O)N(Cc2cc3ccccc3[nH]c2=O)CC2CCCO2)cc1` (centres undefined), the inhibition was 64.1% (active). Turning to `CN1CCN(c2cc(=O)n(-c3ccc(Cl)cc3)c(=O)[nH]2)CC1`, the inhibition is 7.35%. Then `CCn1c(C)cc(=O)cc1-c1ccc(Cl)cc1`, with 8.82%; and `COc1ccccc1N1CCN(C(=O)c2cc(=O)c3cc(C)ccc3o2)CC1`, with 7.53%; and `CC1CCCN(C(=O)CN2C(=O)c3ccccc3S2(=O)=O)C1` (centres undefined), with 6.76%. Next, `CC(C)(C)OC(=O)N(Cc1ccccc1)Cc1ccc(OCc2cccc(NC(=O)c3ccccc3)c2)cc1`: 1.99%; `Cn1cc(S(=O)(=O)Nc2ccc(Cl)cc2Cl)c(=O)n(C)c1=O`: 1.79%; `COc1ccc2nc(SCC(=O)Nc3c(C)cc(C)cc3C)[nH]c2c1`: 82.7% (active). For the compound `CCc1ccc(-n2c(SCc3cc(=O)n4cc(Br)ccc4n3)nc3[nH]ncc3c2=O)cc1`, the inhibition is 5.99%. Then `CCc1cccc2c3c([nH]c12)C(CC)(CC(=O)O)OCC3` (centres undefined), with -4.38%; and `Cc1nn(Cc2ccc(F)cc2)c(C)c1NC(=O)c1noc2c1CCc1ccccc1-2`, with 6.19%; and `CCN(CCO)C(=S)Nc1cc(C(=O)OC)ccc1C(=O)OC`, with 96.9% (active). On to `CC1CN(C(=O)c2ccccc2NS(=O)(=O)c2cccc([N+](=O)[O-])c2)CC(C)O1` (centres undefined), for which the inhibition is -7.72%. Turning to `C/C=C/c1ccc(OCC(=O)OCC(=O)Nc2c(C)nn(-c3ccccc3)c2C)c(OC)c1`, the inhibition is -14.7%. As for `C=CCOC(=O)C1=C[C@H](c2ccc(Br)cc2)C[C@H](OCCCCO)O1`, the inhibition is -1%. Then `O=C(CCc1ccccc1)Nc1ccnn1C1CCN(Cc2ccc(OCCO)cc2)CC1`, with 11.7%; and `COc1ccc(OC)c(/C=N/NC(=O)CSc2nnc(C)n2-c2ccccc2)c1`, with -2.67%. Then `O=C(NNS(=O)(=O)Cc1ccccc1)c1ccc([N+](=O)[O-])cc1`, with -11.2%; and `COc1cc2ccccc2cc1C(=O)N1CCOCC1`, with -5.57%; and `O=C(O)c1ccc(N/N=C/c2ccc3ncccc3c2)cc1`, with 67% (active). As to `O=C(CCS(=O)(=O)c1cccc2nonc12)NCCc1ccccc1Cl`, the inhibition was 4.43%.

Consider `N#Cc1ccc(C(=O)Nc2nc(-c3cccs3)c(C(=O)C(F)(F)F)s2)cc1`, for which the inhibition is 62.5% (active). As to `Cn1c(=O)c2c(nc(OCc3cccnc3)n2Cc2ccccc2)n(C)c1=O`, the inhibition is 8.04%. Turning to `Cc1ccc(C)c(OCC(=O)NNC(=O)C2CCC2)c1`, the inhibition is 3%. Next, `CCN(CC)CCCN=Cc1c(O)n(-c2ccc(C)cc2)c(=O)c2ccccc12`: -0.11%; `Cc1ccc(F)c(NC(=O)CCc2ccccc2)c1`: -20.7%; `Cc1ccc(NC(=O)c2cccc(S(=O)(=O)N3CCCc4ccccc43)c2)nc1`: -3.22%. As for `NC(=O)CC(NC(=O)Cc1ccc(Br)cc1)c1ccc(NC2CC3CCC2C3)c([N+](=O)[O-])c1` (centres undefined), the inhibition is 19%. Then `Cc1oc2c(c1C(=O)N1CCOCC1)C(=O)c1ccccc1C2=O`, with 87% (active); and `Cc1ccc(NC(=O)C(C)Sc2nnc(C3CC3)n2C2CC2)cc1S(=O)(=O)N1CCOCC1` (centres undefined), with 4.31%. As to `CCn1cc(C(=O)NCC2COc3ccccc3O2)c2cc(OC)c(OC)cc2c1=O` (centres undefined), the inhibition was 10.7%. Turning to `CC(C)(C)OC(=O)C[C@H]1C/C=C\C[C@@H](CC(=O)N[C@H](CO)Cc2ccccc2)C(=O)NC[C@@H](c2ccccc2)OC1=O`, the inhibition is 4.33%.

For the compound `CN1CCN(NC(=O)Nc2ccc(Br)cc2)CC1`, the inhibition was -5.05%. With `CC1(C)CC(=O)C=C(N2CCOCC2)C1`, the inhibition was -5.06%. Take `O=C1C(Cl)=C(N2CCOCC2)C(=O)N1c1ccccc1`: the inhibition is 0.4%. As for `O=c1c2ccccc2nc2n1C(CSCc1ccccc1)CS2` (centres undefined), the inhibition is 41.5%. Regarding `COC(=O)c1c(C)[nH]c(C(=O)NCCc2ccc(S(N)(=O)=O)cc2)c1C`, the inhibition is -12.2%. As to `COc1ccc(CCNC(=O)C(=O)NCC2CCCN2S(=O)(=O)c2cccs2)cc1OC` (centres undefined), the inhibition is 6.8%.

Turning to `Oc1c(CN2CCCC2)cc(COCc2ccccc2)c2cccnc12`, the inhibition was 77.7% (active). For `CCCCCCCCCCOC(=O)Cn1c(COc2cccc(OC)c2)[n+](C)c2ccccc21`, the inhibition was 79.7% (active). For `CC(C)(C)c1ccc(Oc2ccc(N)cc2)cc1`, the inhibition was 76.2% (active). Take `O=C(CCNC(=O)c1ccc(Br)cc1)NCC(c1ccco1)N1CCCCC1` (centres undefined): the inhibition was 2.12%. On to `COc1ccc(C(=O)NC2CCCc3c2cnn3-c2cccc(C)c2C)c(OC)n1` (centres undefined), for which the inhibition is 57% (active). On to `CCS(=O)(=O)N1CCCC(C(=O)NCCCN(C)Cc2ccccc2)C1` (centres undefined), for which the inhibition was 9.61%. Then `CCN(CC)S(=O)(=O)c1ccc(N(C)Cc2ccc(C(F)(F)F)cc2)nc1`, with 17.7%. For `C[C@@H]1NS(=O)(=O)c2cc(Cl)ccc2O[C@@H]1c1ccccc1`, the inhibition is -5.11%. For the compound `Cc1cc(C(=O)NCCc2ccc(Cl)cc2)n(-c2ccccc2)n1`, the inhibition is -16.3%. `c1ccc(Cc2cc[n+](Cc3ccccc3)cc2)cc1`: the inhibition is 20.7%. As to `CC(=O)Nc1ccc(Nc2c([N+](=O)[O-])cc(S(C)(=O)=O)cc2[N+](=O)[O-])cc1`, the inhibition was -0.18%. With `COCCCNC(=S)N1CCCC(c2nc3cc(C)c(C)cc3[nH]2)C1` (centres undefined), the inhibition was 15.7%.
